# Out of some 340,000 compounds screened, about 1,400 (0.41%) were called active. Not shown: some 4% with an inconclusive outcome. This excerpt belongs to a sample that is enriched for actives. Unmarked numbers belong to inactive results. The call rests on the fitted dose curve; cell line not stated here.
# Test: qHTS for Antagonists of gsp, the Etiologic Mutation Responsible for Fibrous Dysplasia/McCune-Albright Syndrome: qHTS; further: nearly all actives have a fitted effect of over 65% in size
# Conditions: gsp-mutant cells, cAMP HTRF, 30 min; series mostly up to 76.9 µM; activity change, negative = inhibition: at the top concentration
# Method in brief: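 G418-selected cells were plated in DMEM/10% FBS for 16-24 h at 37C, then treated with compounds plus the PDE inhibitor […] (300 uM solution added) for 30 min at 37C. Intracellular cAMP was measured by HTRF after 30 min lysis at room temperature.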
# On the % scale 0 is the no-effect control and ±100 the full control effect; potency means the concentration at half of the fitted maximal effect.
SMILES,"activity change, negative = inhibition",Potency
O=C(CCCN1C(=O)/C(=C/c2cccs2)SC1=S)Nc1ccc(O)cc1,-10.1%,–
O=C(NN=Cc1ccccc1O)NN=Cc1ccccc1O,1.63%,–
CC1CN(Cc2ccccc2)C(=S)NC1=O (stereo unspecified),11.6%,–
Cc1cccc(CSc2nnc(Cn3c(=O)sc4ccccc43)n2C)c1,4.08%,–
COc1ccc2sc(-c3ccc(N(C)C)cc3)c(-c3ccc4cc[nH]c4c3)c2c1,5.55%,–
Cn1c(=O)n(C)c2cc(/C=N/NC(=O)c3cccc(Br)c3)ccc21,-3.14%,–
COc1ccccc1NC(=O)N(O)C1(C#N)CCCCC1,10.5%,–
CCN(CC)C(=O)c1sc(NC(=O)c2ccco2)c(C#N)c1C,-7.04%,–
O=C(Cc1ccc(S(=O)(=O)N2CCOCC2)s1)Nc1ccc(Br)c(C(F)(F)F)c1,-38.2%,–
O=C(Nc1ccccc1)c1ccccc1NC(=O)C(F)(F)F,–,31.6 µM (active)
Cc1ccc(S(=O)(=O)c2cc3c(=O)n4cccc(C)c4nc3n(CCc3ccccc3)c2=N)cc1C,8.56%,–
O=C1[C@@H]2C(c3cccnc3)=NO[C@@H]2C(=O)N1c1ccc(Cl)cc1Cl,–,11.2 µM (active)
O=C(Nc1ncc([N+](=O)[O-])s1)C1COc2ccccc2O1 (stereo unspecified),–,39.8 µM (active)
CCCCN1CC(COc2ccccc2)Oc2cccc(F)c2S1(=O)=O (stereo unspecified),-12.9%,–
COc1ccc(C(CNC(=O)c2cc(S(=O)(=O)Nc3cccc(C)c3)ccc2C)N2CCCC2)cc1 (stereo unspecified),1.7%,–
CN1CCOC1c1ccc(C2OCCN2C)cc1 (stereo unspecified),-2.61%,–
O=C(Nc1c(Br)cc2c(c1Br)Cc1cc([N+](=O)[O-])ccc1-2)C(Cl)Cl,-9.46%,–
CC/C(=C\c1ccc(Cl)cc1)c1ccncc1,0.582%,–
O=C(NCc1cccc(C(F)(F)F)c1)c1cccc(S(=O)(=O)N2CCN(Cc3ccccc3)CC2)c1,-5.09%,–
COc1cc(Cl)c(S(=O)(=O)n2cnc(C)c2)cc1Cl,8.27%,–
COc1ccc(OC)c2sc(NC(=O)C3COc4ccccc4O3)nc12 (stereo unspecified),-9.81%,–
NC(=O)C1(Nc2ccccc2Cl)CCCC1,6.31%,–
CC(=O)C12CC(C)=C(C)CC1CC1C3CCC4=CC(=O)CCC4(C)C3CCC12C (stereo unspecified),-11.6%,–
CCC1([N+](=O)[O-])COC(c2ccc(C)cc2)OC1 (stereo unspecified),8.71%,–
O=C1Nc2ccc(Br)cc2/C1=N/N=C/C1=C(N2CCOCC2)C(=C\c2ccccc2)/CC1,-18.1%,–
O=C(O)c1ccc(NS(=O)(=O)c2ccc3c(c2)C(=O)c2cc(S(=O)(=O)Nc4ccc(C(=O)O)cc4)ccc2-3)cc1,0.663%,–

SMILES,"activity change, negative = inhibition",Potency
CCOC(=O)c1ccccc1NC(=O)CSc1nc2c(sc(=S)n2CC)c(=O)[nH]1,-10.4%,–
O=C(CCC(=O)N1CCN(S(=O)(=O)c2ccc(Cl)cc2)CC1)NCc1cccc(C(F)(F)F)c1,–,35.5 µM (active)
CC(=O)N1CCCc2cc(S(=O)(=O)N3CCCC(C(=O)NCc4ccc(Cl)cc4)C3)ccc21 (stereo unspecified),-31.9%,–
CC(=O)NCCC(=O)Nc1nc(-c2ccc3c(c2)OCCO3)cs1,1.23%,–
CC(=O)OC(C)C[N+](C)(C)C (stereo unspecified),1.38%,–
COc1cc(NC(=O)C2=CC(c3ccco3)=NS(=O)(=O)N2C)cc(OC)c1OC,-2.3%,–
c1ccc(-c2c[nH]c(-c3ccccc3)c2)cc1,-13.3%,–
Cc1c(CN2CC[C@@H](N3CCN(c4ccccn4)CC3)[C@H](O)C2)[nH]c2ccc(F)cc12,4.63%,–
CCOc1ccc2c(c1)C(c1ccc(C)cc1)=NNC(c1ccc(C)cc1)=N2,-5.6%,–
COc1ccc(-c2oc3ncn(Cc4ccco4)c(=N)c3c2-c2ccc(OC)cc2)cc1,–,50.1 µM (active)
CC(=O)N1CCCc2cc(S(=O)(=O)CCC(=O)N3CCN(c4ccccc4)CC3)ccc21,-3.38%,–
Nc1cc(=O)n(Cc2ccccc2)c(=O)n1Cc1ccccc1,-4.98%,–
CC(=O)Oc1ccc(OC(C)=O)c2c1C1C=CC2CC1,4.86%,–
CCOC(=O)c1ccccc1OC(=O)Oc1ccccc1C(=O)OCC,-13%,–
COc1ccc(CCN2CC(C(=O)OCC(=O)NCc3ccccc3Cl)CC2=O)cc1OC (stereo unspecified),-9.54%,–
Cc1ccc(C)c(N2CCN(C(=O)CCCCCn3c(=S)[nH]c4ccc(N5CCOCC5)cc4c3=O)CC2)c1,–,28.2 µM (active)
COc1ccc(Cl)cc1C=CC=Nc1ccc(S(N)(=O)=O)cc1,0.98%,–
COc1cc(C2c3cc4c(cc3C(O)C3COC(=O)C23)OCO4)cc(OC)c1OC (stereo unspecified),16.2%,–
O=C(Nc1nc(-c2ccc3c(c2)OCO3)cs1)c1ccncc1,–,39.8 µM (active)
Cn1nccc1CNC(=O)c1ccnn1C,11%,–
Cc1ccc(NC(=O)C(C)OC(=O)C2CC3CCCC(C2)C3=O)cc1S(=O)(=O)N1CCOCC1 (stereo unspecified),-2.68%,–
CC(=O)OCCC(C)C,9.48%,–
Cc1cc(NC(=O)COc2ccccc2C#N)no1,–,31.6 µM (active)
COc1cc2c(cc1OC)C(Cc1cc(OC)c(OC)cc1[N+](=O)[O-])=NCC2,3.48%,–
Cc1ccnc(NS(=O)(=O)c2ccc(NC(=O)c3oc4ccc(F)cc4c3C)cc2)n1,–,22.4 µM (active)
COC(C[C@@H](O)C[C@H](O)[C@H](C)OCc1ccccc1)OC,–,50.1 µM (active)

SMILES,"activity change, negative = inhibition",Potency
COc1ccc(-c2nc(CCNC(=O)c3ccc(Br)o3)cs2)cc1,–,44.7 µM (active)
NC(=O)c1ncn([C@@H]2O[C@H](CN=C3NS(=O)(=O)c4ccccc43)[C@@H](O)[C@H]2O)n1,10.3%,–
O=c1c(-c2ccc3c(c2)OCCO3)c(C(F)(F)F)oc2cc(O)cc(O)c12,–,39.8 µM (active)
Cc1ccc(-c2csc(-c3c[nH]c4ccccc34)n2)cc1,-14.8%,–
COc1cc(C(=O)CCc2ccc3c(c2)OCO3)cc(OC)c1OC,11.8%,–
COc1ccc(N(C)S(=O)(=O)c2ccc3c(c2)CC(C)N3C(=O)C2CC2)c(OC)c1 (stereo unspecified),–,31.6 µM (active)
CC(=O)N(C1=C(Cl)C(=O)c2ccccc2C1=O)c1ccc(C(=O)O)cc1,–,50.1 µM (active)
Cc1ccc(C(=O)OCC(=O)N2CCCCCC2)cc1S(=O)(=O)N1CCOCC1,-6.68%,–
COc1ccc(CCNC(=O)COc2cc(C)cc3oc(=O)c(C)c(C)c23)cc1OC,4.24%,–
COc1ccc(OC)c(Cc2cnc3nc(N)nc(N)c3c2C)c1,-2.01%,–
O=C(c1cccc(F)c1)N1CCN(c2ccc([N+](=O)[O-])c3cccnc23)CC1,–,39.8 µM (active)
O=C(c1ccc(N2CCOCC2)c([N+](=O)[O-])c1)N1CCN(c2ccccc2F)CC1,-2.65%,–
NC(=O)c1ccc(N2CCCC2)nc1,-2.72%,–
C=CC(=O)Nc1ccc(Nc2ccnc(Nc3ccc(N4CCN(C)CC4)cc3)n2)cc1,-4.93%,–
COc1ccc2sc(-c3ccc(N(C)C)cc3)c(C#CCO)c2c1,-15.3%,–
COc1cc(NC(=O)C2=CC(c3ccc(C)cc3)=NS(=O)(=O)N2C)cc(OC)c1OC,-12.6%,–
CCc1ccccc1NC(=O)c1ccc2snnc2c1,4.35%,–
COc1ccc(CNC(=O)COC(=O)c2ccc(C)c(S(=O)(=O)N3CCOCC3)c2)cc1OC,-4.89%,–
O=C(Nc1ccccc1)c1ccc2c(c1)OCCCO2,2.04%,–
CC12CCCCC1=CC(=O)CC2 (stereo unspecified),-0.525%,–
O=C(O)c1ccc(S(=O)(=O)c2ccccc2)s1,5.66%,–
COc1cc(/C=C/CNC[C@H]2O[C@@H](n3cnc(C(N)=O)n3)[C@H](O)[C@@H]2O)ccc1O,-9.58%,–
O=C(CCc1ccccc1)Nc1ncc([N+](=O)[O-])s1,-29.1%,–
COc1ccc(N2CCN(C(=O)CNC(=O)c3ccc(Br)o3)CC2)cc1,5.12%,–
C(=N\N1CCN(c2ccccn2)CC1)/C1=C(N2CCOCC2)C(=C/c2ccccc2)/CC1,-4.31%,–
CN(C(=O)c1cccc(NC(=O)Cc2ccc(NC(=O)C3CCN(C(=O)C4CCCCC4)CC3)cc2)c1)C1CCC1,-3.58%,–

SMILES,"activity change, negative = inhibition",Potency
Cc1ccc(S(=O)(=O)N2CCC(C(=O)N3CCCCCCC3)CC2)cc1,-1.88%,–
Cc1onc(-c2c(F)cccc2Cl)c1C(=O)Nc1cccc(S(=O)(=O)N2CCCCC2)c1,-15.9%,–
CCc1nc(C)cn1S(=O)(=O)c1cc([N+](=O)[O-])ccc1Cl,3%,–
O=C(NC(Nc1nc2ccc([N+](=O)[O-])cc2s1)(C(F)(F)F)C(F)(F)F)c1ccccc1,–,3.98 µM (active)
CC(=O)Nc1ccc(S(=O)(=O)N2CCN(CCCOc3cc(C)ccc3C)CC2)cc1,–,31.6 µM (active)
CSCCC(NC(=O)COc1ccccc1)C(=O)N1CCN(c2cccc(C(F)(F)F)c2)CC1 (stereo unspecified),-29.3%,–
O=C(Nc1ccc(NC(=O)c2ccc3c(c2)OCO3)cc1)c1cccc(Cl)c1,-0.0043%,–
O=C(Nc1nc2ccccc2s1)c1ccc2c(c1)OCO2,-20.8%,–
CCN(CC)CCCN1C(=O)C(=O)/C(=C(/O)c2c(C)nc3ccccn23)C1c1ccc(C)o1 (stereo unspecified),8.42%,–
O=C(CNC(=O)c1cc(S(=O)(=O)N2CCOCC2)ccc1N1CCCC1)Nc1ccc(F)c(F)c1,-2.71%,–
CSc1ncccc1C(=O)Nc1ccc2c(c1)OCO2,-1.29%,–
CS(=O)(=O)c1ccc2nc(NC(=O)C3C4C=CC(C4)C3C(=O)O)sc2c1 (stereo unspecified),-1.75%,–
C=CCSc1nsc(NC(=O)Nc2cccc(C(C)=O)c2)n1,–,28.2 µM (active)
COc1ccc2oc(N)nc2c1,7.22%,–
COC(=O)c1ccc(COc2ccc(/C=C/C(=O)c3ccc(OC)c(CSCC(=O)O)c3)cc2OC)cc1,–,39.8 µM (active)
CC(=O)c1ccc(NC(=O)C(C)OC(=O)c2ccc(NS(=O)(=O)c3ccc4[nH]c(=O)[nH]c4c3)cc2)cc1 (stereo unspecified),3.15%,–
CSc1ncccc1C(=O)Nc1ccc(C)cn1,-0.85%,–
COC(C[C@H](O)CC(=O)[C@@H](C)OCc1ccccc1)OC,4.83%,–
Cc1sc2ncnc(N3CCC(C(=O)Nc4nc5ccc(Cl)cc5s4)CC3)c2c1C,-7.28%,–
CC(C)OCCCNC(=O)c1cc(Sc2ccc(F)cc2)nc2ccccc12,16%,–
Cc1ccc(-c2nn(-c3ccccc3)cc2/C=C2\SC(=S)N(CCCCCC(=O)O)C2=O)o1,–,15.8 µM (active)
Cc1ccc(S(=O)(=O)N2CCN(C(=O)c3cc(S(=O)(=O)N4CCOCC4)ccc3F)CC2)cc1,6.87%,–
O=C(CC(O)(C(F)(F)F)C(F)(F)F)Nc1ccc(Cl)c(Cl)c1,–,7.08 µM (active)

# Reference: PubChem BioAssay AID624288 (National Center for Advancing Translational Sciences (NCATS), 2012)
